Shiga inhibitor – inhibitors of Shiga toxin in Vero cells | 290,000 compounds, 9.2% hits | inhibition, % at 38.7 µM | Vero cells, Shiga toxin protein synthesis inhibition reporter; in the data active = inhibition mostly above about 28%, no sharp cut-off; inactive = mostly below about 43%; note: 0% is about no effect
Pf growth 48h – P. falciparum growth inhibition at 48 hours (one generation) | 310,000 compounds, 5.9% hits | P. falciparum luciferase growth in erythrocytes, 48 h | Potency, µM (doses to about 28.7 µM), without a hit: at the top dose activity change, negative = inhibition, usual class: inhibitors; note: potency is the fitted concentration of half-maximal effect; % is set by controls: 0 for no effect and ±100 for the full control effect
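Luciferase-expressing parasites in RBCs, 2% Hct / 0.1% parasitemia final; RPMI 1640 + 0.5% Albumax; 37 C, 5% CO2, one generation; luminescence read-out, lower signal = inhibition.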
NS1 inh – inhibitors of influenza NS1 protein function | Potency, µM (top dose mostly 46.1 µM), for inactives: top-dose activity, positive = more growth | AID 2326 | 270,000 compounds, 0.4% hits; calls by dose curve; note: potency is the fitted concentration of half-maximal effect; actives are rising curves; nearly all actives have a fitted effect of over 50% in size
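OD600 was taken as the measure of yeast growth restored by compound in an NS1-expressing S. cerevisiae strain. Cells had been washed out of glucose medium and diluted 1:100 into galactose -URA medium, pH 6.0.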
Pf growth 96h – P. falciparum growth inhibition at 96 hours. P. falciparum luciferase reporter growth, 96 h. Potency, µM (series often up to 28.7 µM), for the others: top-dose activity change, negative = inhibition, actives largely listed as inhibitors. 320,000 compounds, 6.9% hits. AID 504834; note: potency is the fitted concentration of half-maximal effect; % is set by controls: 0 for no effect and ±100 for the full control effect
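Readout is luminescence from an integrated firefly luciferase in P. falciparum. Red cells, 2% hematocrit and 0.05% parasitemia final, were cultured with compound through two parasite generations (96 hours) at 37 C, 5% CO2.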
CHX counter – counter-screen hit for Shiga toxin inhibitors, cycloheximide; 300,000 compounds, 12% hits; AID 2314; cell reporter, cycloheximide protein synthesis inhibition counterscreen; max response, %; in the data active = max response mostly above about 13%, no sharp cut-off; inactive = mostly below about 14%; note: read at 38.3 µM for the half of the compounds with a filed dose; 0% is about no effect
Starred values were filed as active, the others as inactive; ! = a repeat was not active. Rows were chosen to be rich in hits. Some 21% of all compounds tested hit in one or more screens of this group. Unless noted, calls come from the whole dose curve; as a rule, active = well fitted inhibition curve with a large enough effect; inconclusive = small, poorly fitted or top-dose-only effect, or another doubt; inactive = no such curve, though single readings can be large or run the other way.

For CCOC(=O)c1[nH]c(=O)c2ccccc2c1O the results were Shiga inhibitor 10, Pf growth 48h 33%, NS1 inh -9%, Pf growth 96h -1% and CHX counter 5.
`Cc1ccc2[nH]c(=O)c(C3C(C#N)=C(N)Oc4c3ccc3cccnc43)cc2c1` (configuration not stated) gave Shiga inhibitor -5, Pf growth 48h inconclusive, NS1 inh -59% and CHX counter -3.
For C/C(=N\N=C1\NC(=O)C(CC(=O)O)S1)c1ccccn1 (configuration not stated) the results were Shiga inhibitor -3, Pf growth 48h 10µM*, NS1 inh -5%, Pf growth 96h 1.2µM* and CHX counter 0.
Screening O=C(CNC(=O)c1ccc(Br)o1)NCc1ccc(Cl)cc1Cl returned Shiga inhibitor -15, Pf growth 48h 5%, NS1 inh 7%, Pf growth 96h -29% and CHX counter -4.
COCCCn1c2nc3ccccc3nc2c2c(=O)n(Cc3ccc(Cl)cc3)cnc21 was read as Shiga inhibitor -14, Pf growth 48h inconclusive, NS1 inh -12%, Pf growth 96h 10% and CHX counter -3.
`Cc1ccc(O)c(CCc2ccc(O)cc2)n1` gave Shiga inhibitor 9, Pf growth 48h inconclusive, NS1 inh 10%, Pf growth 96h 79% and CHX counter 8.
For CCC(C)NC(=O)NC(=O)CSc1nnc(-c2ccccc2F)n1C1CC1 (configuration not stated) the results were Shiga inhibitor -11, Pf growth 48h -8%, NS1 inh 5%, Pf growth 96h -7% and CHX counter -4.
O=C(COc1ccccc1F)Nc1nnc(C2CCCC2)s1 was read as Shiga inhibitor 18, Pf growth 48h 12%, NS1 inh -14%, Pf growth 96h -17% and CHX counter 18.
For COc1cc(C(=O)N(Cc2ccccc2)c2cccc(C)c2)ccc1OC(F)F the results were Shiga inhibitor -4, Pf growth 48h inconclusive, NS1 inh -34%, Pf growth 96h 13µM* and CHX counter 7.
Screening Cc1cccc(-c2noc(CCC(=O)NCCc3ccccc3)n2)c1 returned Shiga inhibitor 26, Pf growth 48h 31%, NS1 inh -11%, Pf growth 96h inconclusive and CHX counter 3.
COc1ccccc1NC(=O)CNC(=O)c1ccccc1 was read as Shiga inhibitor 3, Pf growth 48h 5%, NS1 inh 0% and CHX counter -1.
For CCOc1cc(S(=O)(=O)N2CCCC2)ccc1Cl the results were Shiga inhibitor -10, NS1 inh -56%, Pf growth 96h 12µM* and CHX counter -4.
`Oc1ccccc1C=Nc1ccccc1-c1nc2ccccc2[nH]1` gave Shiga inhibitor 75*, Pf growth 48h 8%, NS1 inh -10%, Pf growth 96h -1% and CHX counter 38*.
COc1ccc(Cl)cc1NC(=O)CC(=O)Nc1cc(Cl)ccc1OC was read as Shiga inhibitor 8, Pf growth 48h inconclusive, NS1 inh 11%, Pf growth 96h 8% and CHX counter 7.
For Clc1ccc(-c2nc(NCCCN3CCOCC3)c3ccccc3n2)cc1 the results were Shiga inhibitor -4, Pf growth 48h inconclusive, NS1 inh -1%, Pf growth 96h inconclusive and CHX counter -3.
O=C(NCC(c1cccs1)N1CCOCC1)C1CCN(S(=O)(=O)c2cccc(C(F)(F)F)c2)CC1 (configuration not stated) was read as Pf growth 48h inconclusive and Pf growth 96h 10µM*.
Screening COc1ccc(CCNC(=O)Nc2ccccc2[N+](=O)[O-])cc1 returned Shiga inhibitor 67*, Pf growth 48h 0%, NS1 inh -2%, Pf growth 96h 3% and CHX counter 37*.
For CCc1cc2c3c(c(=O)oc2cc1OCC(=O)OC)CCCC3 the results were Shiga inhibitor -8, Pf growth 48h 44%, NS1 inh -67%, Pf growth 96h inconclusive and CHX counter -2.
`COc1ccc(S(=O)(=O)N2CCN(S(=O)(=O)c3ccc(C(F)(F)F)cc3)CC2)cc1C` gave Shiga inhibitor -18, Pf growth 48h 1%, NS1 inh 0%, Pf growth 96h 12µM* and CHX counter -4.
For CCN1CCN(C(c2cccc(OC)c2OC)c2nnnn2Cc2ccco2)CC1 (configuration not stated) the results were Shiga inhibitor -7, Pf growth 48h 21%, NS1 inh 4%, Pf growth 96h 16% and CHX counter -2.
`COc1ccc(-c2cc(=NC(CC(C)C)C(=O)O)c3cc(C)ccc3o2)cc1` (configuration not stated) gave Shiga inhibitor 100*, Pf growth 48h 198%, NS1 inh -14%, Pf growth 96h 147% and CHX counter 30*.
CCN(CC)C(=O)c1ccc(NC(=O)c2cn(-c3ccccc3)nc2-c2ccc(OC)cc2)cc1 was read as Shiga inhibitor -3, Pf growth 48h inconclusive, NS1 inh 15%, Pf growth 96h 7.4µM* and CHX counter 2.
Screening COC(=O)c1cccc(Nc2nc(-c3cccnc3)nc3ccccc23)c1 returned Shiga inhibitor 13, Pf growth 48h inconclusive, NS1 inh 5%, Pf growth 96h inconclusive and CHX counter -2.
For N#CC(C#N)=Cc1ccc(O)cc1 the results were Shiga inhibitor active! and CHX counter 20.
Screening COc1ccc(C(=O)NN=C(Cc2ccccc2)Cc2ccccc2)cc1OC returned Shiga inhibitor 11, Pf growth 48h 11%, NS1 inh 5%, Pf growth 96h -11% and CHX counter 0.
`CCOC(=O)c1[nH]cnc1N=Nc1c(O)ccc2ccccc12` gave Shiga inhibitor -6, Pf growth 48h 2.9µM*, NS1 inh 11%, Pf growth 96h 2.3µM* and CHX counter 2.
`COc1cc(C(CC(=O)N2CCCC2)c2c(OC)cc(OC)c3c(-c4ccccc4)cc(=O)oc23)cc(OC)c1OC` (configuration not stated) gave Shiga inhibitor 7, Pf growth 48h 5.2µM*, NS1 inh -6%, Pf growth 96h 3.7µM* and CHX counter 6.
Screening O=C(OCc1cccc([N+](=O)[O-])c1)c1cc(=O)[nH]c2ccccc12 returned Shiga inhibitor -11, Pf growth 48h 31%, NS1 inh 1%, Pf growth 96h 35% and CHX counter 11.
`COc1cccc(NC(=O)NC(C)C2CC3CCC2C3)c1` (configuration not stated) gave Shiga inhibitor 27, Pf growth 48h inconclusive, NS1 inh -17%, Pf growth 96h 3% and CHX counter -2.
For O=C1/C(=C/c2ccccc2Cl)SC(=S)N1CCC(=O)N1CCCCC1CCO (configuration not stated) the results were Shiga inhibitor 5, Pf growth 48h inconclusive, NS1 inh -10%, Pf growth 96h inconclusive and CHX counter 9.
`CC(C)C[C@H](NC(=O)[C@H]1O[C@@H]1C(=O)O)C(=O)NCCCCN=C(N)N` gave Shiga inhibitor -5 and CHX counter -5.
Screening CCOc1ccc(/C=N/Nc2nc(N3CCCC3)nc(N3CCCC3)n2)cc1OC returned Shiga inhibitor -17, Pf growth 48h 10µM*, NS1 inh 3%, Pf growth 96h inconclusive and CHX counter 0.

Assay outcomes as filed in PubChem.
